In PubChem BioAssay AID493170 (National Center for Advancing Translational Sciences (NCATS), 2011):
Inconclusive results are not listed. Activity calls are given as the source filed them. The call rests on the fitted dose curve; in most records, active means well fitted inhibition curve with a large enough effect; inconclusive means small, poorly fitted or top-dose-only effect, or effect the other way; inactive means flat fitted curve, though single readings scatter.

target: Ubiquitin carboxyl-terminal hydrolase 2 (Homo sapiens) (UniProt O75604); test: Ub-rhodamine 110 based assay for inhibitors Ubiquitin-specific Protease USP2a; conditions: USP2a Ub-rhodamine110 cleavage, fluorescence; series mostly up to 38.3 µM; activity change, negative = inhibition: at the top concentration; further: nearly all actives have a fitted effect of over 50% in size
Outline: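 5 nM USP2a preincubated with compounds for 30 min at RT in 20 mM Tris-HCl pH 8.0, 2 mM CaCl2, 2 mM beta-mercaptoethanol, 0.05% CHAPS. Cleavage of 150 nM Ub-rhodamine 110 read kinetically (Ex 485/Em 531) for 7 min.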
On the % scale 0 is the no-effect control and ±100 the full control effect; potency means the concentration at half of the fitted maximal effect.

Ubiquitin carboxyl-terminal hydrolase 2 (Homo sapiens), sequence (O75604 whole entry, looked up): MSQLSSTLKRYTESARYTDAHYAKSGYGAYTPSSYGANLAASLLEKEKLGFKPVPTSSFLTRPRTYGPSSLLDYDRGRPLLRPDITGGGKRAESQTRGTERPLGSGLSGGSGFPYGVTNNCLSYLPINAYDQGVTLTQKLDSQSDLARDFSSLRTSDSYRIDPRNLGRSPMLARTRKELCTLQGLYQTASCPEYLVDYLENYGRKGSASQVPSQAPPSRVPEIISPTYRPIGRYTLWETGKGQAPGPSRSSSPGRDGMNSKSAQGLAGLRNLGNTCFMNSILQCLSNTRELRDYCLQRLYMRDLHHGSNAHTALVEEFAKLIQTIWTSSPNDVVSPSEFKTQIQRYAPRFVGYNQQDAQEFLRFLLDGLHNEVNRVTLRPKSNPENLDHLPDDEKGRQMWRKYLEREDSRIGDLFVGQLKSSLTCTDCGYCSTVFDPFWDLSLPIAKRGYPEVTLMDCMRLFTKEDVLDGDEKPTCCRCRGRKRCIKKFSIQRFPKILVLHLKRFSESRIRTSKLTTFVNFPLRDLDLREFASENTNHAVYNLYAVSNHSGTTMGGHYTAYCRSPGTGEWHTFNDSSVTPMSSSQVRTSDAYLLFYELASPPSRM

Row | SMILES | activity change, negative = inhibition | Potency
1 | Cc1c(NC(=O)C2CCCN(S(=O)(=O)c3cnc[nH]3)C2)c(=O)n(-c2ccccc2)n1C (stereo not given) | -9.5% (inactive) | 
2 | Cc1ccc(S(=O)(=O)N2CCOCC2)cc1NC(=O)CN1C(=O)NC(C)(c2ccc(Cl)cc2Cl)C1=O (stereo not given) | -5.06% (inactive) | 
3 | CC(C)(C)CC(C)(C)NCC(=O)Nc1c2c(nc3ccccc13)CCC2 | -5.64% (inactive) | 
4 | CSc1ccc(NC(=O)CSc2nc3[nH]c(=O)cc(O)c3s2)cc1 |  | 5.62 µM (active)
5 | Cc1ccc(/C=C/S(=O)(=O)N2CCC(C(=O)O)CC2)cc1 | 1.06% (inactive) | 
6 | CCOc1ccc2[nH]c(=O)c(CN(Cc3cccs3)Cc3nnnn3C(C)(C)CC)cc2c1 | -23% (inactive) | 
7 | COc1ccc(OCC(=O)NCCNC(=O)c2cccnc2)cc1 | 10.5% (inactive) | 
8 | N#C/C(=C(/O)CSc1nnc(Cc2cccs2)n1C1CCCCC1)c1nc2ccccc2[nH]1 |  | 7.08 µM (active)
9 | CC(=O)C1=C(O)C(=O)N(c2nnn(C)n2)C1c1cccs1 (stereo not given) | -10.9% (inactive) | 
10 | CCOC(=O)c1c(-c2ccc(C)o2)csc1NC(=O)COC(=O)c1ccc(NC(N)=O)cc1 |  | 7.08 µM (active)
11 | CC(C)(C)C1C=C(Sc2ccccc2)C(=O)O1 (stereo not given) | -0.787% (inactive) | 
12 | O=C(CN1C(=O)/C(=C2\SC(=S)N(CCS(=O)(=O)O)C2=O)c2ccccc21)Nc1cccc(Br)c1 |  | 5.62 µM (active)
13 | CS(=O)(=O)c1nc(-c2ccc(Br)cc2)cc(-c2ccccc2)c1C#N | -17.1% (inactive) | 
14 | CC(C)OCCCNC(=O)CN1C(=O)CC(C)(C)S(=O)(=O)c2ccccc21 | -9.85% (inactive) | 
15 | C=CCOc1cccc(C2C(C(=O)c3ccco3)=C(O)C(=O)N2CCN(CC)CC)c1 (stereo not given) | -4.77% (inactive) | 
16 | COCCN1Cc2cccc(C(=O)N3CCN(c4cc(C)ccc4C)CC3)c2C1=O | -4.98% (inactive) | 
17 | CC(=O)c1ccc2c(c1)C1C=CCC1C(C(=O)O)N2 (stereo not given) |  | 10 µM (active)
18 | CC1Cc2ccccc2N1C(=O)Cn1c(=O)oc2cc(S(=O)(=O)NC3CCCC3)ccc21 (stereo not given) | -25.2% (inactive) | 
19 | O=C(NN=Cc1ccc(N2CCOCC2)s1)c1ccc([N+](=O)[O-])cc1 | -17.2% (inactive) | 
20 | Cc1cc(C)n(C(=O)c2cccc(S(=O)(=O)N3CCCC3)c2)n1 | 2.63% (inactive) | 

Row | SMILES | activity change, negative = inhibition | Potency
21 | N#Cc1c(NC(=O)CSc2ncnc3sccc23)oc(-c2ccco2)c1-c1ccco1 |  | 3.98 µM (active)
22 | O=S(=O)(c1cc(Cl)ccc1Cl)N1CCNCC1 | -6.69% (inactive) | 
23 | COC(=O)c1nnn(-c2nonc2N)c1CSc1ccccn1 | -6.42% (inactive) | 
24 | CCOc1ccc2[nH]c(=O)c(CN(CCc3ccccc3)C(=O)c3cnccn3)cc2c1 | -0.958% (inactive) | 
25 | CCOC(=O)N1CCN(C(=O)CN(c2ccc(Oc3ccccc3)cc2)S(C)(=O)=O)CC1 | -6.74% (inactive) | 
26 | CC1CCCC(N2CCN(C(=O)c3cccc(F)c3)CC2)C1 (stereo not given) | -6.05% (inactive) | 
27 | Cn1c(C(=O)NCCCN2CCN(c3ccccc3F)CC2)cc2c(=O)n(C)c3ccccc3c21 | -27.2% (inactive) | 
28 | CCOc1cc(N2CCOCC2)c(OCC)cc1NC(=O)Cc1cn2ccsc2n1 | 16.1% (inactive) | 
29 | CCNC1=C(Cl)C(=O)c2ccccc2C1=O | -12.4% (inactive) | 
30 | C=CCn1c(O)c(C(CC)=NCCN2CCOCC2)c(=O)[nH]c1=O | -2.11% (inactive) | 
31 | Cc1cccc(NC(=O)NCc2ccc3c(c2)cc(C)n3C)c1 | -10.8% (inactive) | 
32 | CCOC(=O)Nc1nnc(CCc2ccccc2)s1 | 1.11% (inactive) | 
33 | CC(=O)OCC(=O)Nc1ccc(Cl)cc1Cl | -6% (inactive) | 
34 | CCOC(=O)C(C)Sc1nnc(Cn2c(=O)sc3ccccc32)n1-c1ccccc1 (stereo not given) | -6.31% (inactive) | 
35 | CCOc1ccccc1N(CC(=O)NC(C)(C)C)C(=O)c1ccc(CN2CCOCC2)o1 | -4.9% (inactive) | 
36 | N#CC(c1ccccc1)c1ccc(C(=O)c2ccc(F)cc2)cc1 (stereo not given) | -14.7% (inactive) | 
37 | CCC(CO)Oc1cc(NCc2cccc(C)c2)c2ncn(C(C)C)c2c1 (stereo not given) | -5.97% (inactive) | 
38 | Cc1ccc(C)c(S(=O)(=O)N2CCN(C(=O)/C=C/c3ccco3)CC2)c1 |  | 10 µM (active)
39 | CCCOc1ccc(N2C(=O)CC(NCCc3ccc(S(N)(=O)=O)cc3)C2=O)cc1 (stereo not given) | -20.6% (inactive) | 
40 | CN(C)C=Nc1ncc2c3ccccc3n(CCN(C)C)c2c1C#N | -0.528% (inactive) | 
